# Results published in PubChem BioAssay AID1159580 (chemical genetic matrix, 2015).
# The campaign covered roughly 5,500 compounds. About 2,000 (36%) were called active. Another 18% or so got no clear call; they are omitted. This is one part of the list. Values without a mark were called inactive. No stated cut-off is given here; in the data, active means normalized growth mostly below about 0.91 (no sharp cut-off); inconclusive means no clear call, values can overlap the other calls; inactive means mostly above about 0.92.
# Test: chemical genetic growth profiling, strain panel (AID 1159580);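 further: tested at 20 µM; growth read once vehicle control cultures reached saturation at 30 °C; 1 = growth at the plate median or of vehicle wells; lower values mean less growth of the strain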
# Settings: growth OD
structure (smiles),measurement,setting,value
C[n+]1c2cc(N)ccc2cc2ccc(N)cc21,normalized growth,"S. cerevisiae deletion strains, locus YKL009W, strain mrt4, hits give low values",0.933
same,normalized growth,"S. cerevisiae deletion strains, locus YKL068W, hits give low values",0.956
same,normalized growth,"S. cerevisiae deletion strains, locus YKL085W, strain MDH1 (second series), hits give low values",0.963
same,normalized growth,"S. cerevisiae deletion strains, locus YKL085W, strain MDH1, hits give low values",0.963
same,normalized growth,"S. cerevisiae deletion strains, locus YKL160W, strain elf1, hits give low values",0.586 (active)
same,normalized growth,"S. cerevisiae deletion strains, locus YKL190W, strain CNB1, hits give low values",0.85 (active)
same,normalized growth,"S. cerevisiae deletion strains, locus YKR001C, strain vps1, hits give low values",0.844 (active)
same,normalized growth,"S. cerevisiae deletion strains, locus YKR026C, strain gcn3, hits give low values",0.696 (active)
same,normalized growth,"S. cerevisiae deletion strains, locus YKR091W, strain srl3, hits give low values",0.784 (active)
same,normalized growth,"S. cerevisiae deletion strains, locus YLL001W, strain dnm1, hits give low values",0.456 (active)
same,normalized growth,"S. cerevisiae deletion strains, locus YLL026W, hits give low values",0.471 (active)
same,normalized growth,"S. cerevisiae deletion strains, locus YLL041C, strain sdh2, hits give low values",0.652 (active)
same,normalized growth,"S. cerevisiae deletion strains, locus YLR027C, strain aat2, hits give low values",0.446 (active)
same,normalized growth,"S. cerevisiae deletion strains, locus YLR039C, strain RIC1, hits give low values",0.906
same,normalized growth,"S. cerevisiae deletion strains, locus YLR058C, strain SHM2, hits give low values",0.743 (active)
same,normalized growth,"S. cerevisiae deletion strains, locus YLR102C, strain apc9, hits give low values",0.924 (active)
same,normalized growth,"S. cerevisiae deletion strains, locus YLR113W, strain HOG1, hits give low values",0.862
same,normalized growth,"S. cerevisiae deletion strains, locus YLR221C, strain rsa3, hits give low values",0.468 (active)
same,normalized growth,"S. cerevisiae deletion strains, locus YLR258W, strain gsy2, hits give low values",0.524 (active)
same,normalized growth,"S. cerevisiae deletion strains, locus YLR262C, strain YPT6 (second series), hits give low values",0.718 (active)
same,normalized growth,"S. cerevisiae deletion strains, locus YLR262C, strain YPT6, hits give low values",0.902
same,normalized growth,"S. cerevisiae deletion strains, locus YLR268W, strain sec22, hits give low values",0.776 (active)
same,normalized growth,"S. cerevisiae deletion strains, locus YLR320W, strain mms22, hits give low values",0.191 (active)
same,normalized growth,"S. cerevisiae deletion strains, locus YLR330W, strain CHS5, hits give low values",0.863 (active)
same,normalized growth,"S. cerevisiae deletion strains, locus YLR342W, strain FKS1 (second series), hits give low values",0.802
same,normalized growth,"S. cerevisiae deletion strains, locus YLR342W, strain FKS1, hits give low values",0.752 (active)
same,normalized growth,"S. cerevisiae deletion strains, locus YLR357W, strain rsc2, hits give low values",0.669 (active)
same,normalized growth,"S. cerevisiae deletion strains, locus YLR370C, strain arc18, hits give low values",0.506 (active)
same,normalized growth,"S. cerevisiae deletion strains, locus YLR371W, strain rom2, hits give low values",0.908 (active)
same,normalized growth,"S. cerevisiae deletion strains, locus YLR384C, strain iki3, hits give low values",0.682 (active)
same,normalized growth,"S. cerevisiae deletion strains, locus YLR418C, strain cdc73, hits give low values",0.727 (active)
same,normalized growth,"S. cerevisiae deletion strains, locus YML016C, strain PPZ1, hits give low values",0.806 (active)
same,normalized growth,"S. cerevisiae deletion strains, locus YML032C, strain rad52, hits give low values",0.195 (active)
same,normalized growth,"S. cerevisiae deletion strains, locus YML120C, strain ndi1, hits give low values",0.409 (active)
same,normalized growth,"S. cerevisiae deletion strains, locus YML124C, strain tub3, hits give low values",0.928 (active)
same,normalized growth,"S. cerevisiae deletion strains, locus YMR058W, strain fet3, hits give low values",0.531 (active)
same,normalized growth,"S. cerevisiae deletion strains, locus YMR078C, strain ctf18, hits give low values",0.783 (active)
same,normalized growth,"S. cerevisiae deletion strains, locus YMR125W, strain sto1, hits give low values",0.703 (active)
same,normalized growth,"S. cerevisiae deletion strains, locus YMR129W, hits give low values",0.648 (active)
same,normalized growth,"S. cerevisiae deletion strains, locus YMR205C, strain PFK2, hits give low values",0.439 (active)
same,normalized growth,"S. cerevisiae deletion strains, locus YMR223W, strain ubp8, hits give low values",0.717 (active)
same,normalized growth,"S. cerevisiae deletion strains, locus YMR231W, strain pep5, hits give low values",0.945
same,normalized growth,"S. cerevisiae deletion strains, locus YMR263W, strain SAP30, hits give low values",0.626 (active)
same,normalized growth,"S. cerevisiae deletion strains, locus YMR307W, strain GAS1, hits give low values",0.874
same,normalized growth,"S. cerevisiae deletion strains, locus YNL067W, strain RPL9B, hits give low values",0.698 (active)
same,normalized growth,"S. cerevisiae deletion strains, locus YNL071W, strain lat1, hits give low values",0.28 (active)
same,normalized growth,"S. cerevisiae deletion strains, locus YNL128W, strain TEP1, hits give low values",0.613 (active)
same,normalized growth,"S. cerevisiae deletion strains, locus YNL153C, strain GIM3, hits give low values",0.744 (active)
same,normalized growth,"S. cerevisiae deletion strains, locus YNL183C, strain NPR1, hits give low values",0.87
same,normalized growth,"S. cerevisiae deletion strains, locus YNL209W, strain ssb2, hits give low values",0.554 (active)
same,normalized growth,"S. cerevisiae deletion strains, locus YNL233W, strain BNI4, hits give low values",0.725 (active)
same,normalized growth,"S. cerevisiae deletion strains, locus YNL248C, strain rpa49, hits give low values",0.167 (active)
same,normalized growth,"S. cerevisiae deletion strains, locus YNL250W, strain rad50, hits give low values",0.817 (active)
same,normalized growth,"S. cerevisiae deletion strains, locus YNL271C, strain bni1, hits give low values",0.911 (active)
same,normalized growth,"S. cerevisiae deletion strains, locus YNL298W, strain CLA4, hits give low values",0.896 (active)
same,normalized growth,"S. cerevisiae deletion strains, locus YNL307C, strain MCK1, hits give low values",0.66 (active)
same,normalized growth,"S. cerevisiae deletion strains, locus YNL322C, strain KRE1 (second series), hits give low values",0.218 (active)
same,normalized growth,"S. cerevisiae deletion strains, locus YNL322C, strain KRE1, hits give low values",0.836 (active)
same,normalized growth,"S. cerevisiae deletion strains, locus YNR049C, strain mso1, hits give low values",0.677 (active)
same,normalized growth,"S. cerevisiae deletion strains, locus YNR052C, strain pop2, hits give low values",0.801 (active)
same,normalized growth,"S. cerevisiae deletion strains, locus YOL006C, strain TOP1, hits give low values",0.349 (active)
same,normalized growth,"S. cerevisiae deletion strains, locus YOL012C, strain htz1",0.393
same,normalized growth,"S. cerevisiae deletion strains, locus YOL147C, strain pex11, hits give low values",0.882 (active)
same,normalized growth,"S. cerevisiae deletion strains, locus YOR001W, strain rrp6, hits give low values",0.442 (active)
same,normalized growth,"S. cerevisiae deletion strains, locus YOR061W, strain CKA2, hits give low values",0.865 (active)
same,normalized growth,"S. cerevisiae deletion strains, locus YOR069W, strain VPS5, hits give low values",0.915 (active)
same,normalized growth,"S. cerevisiae deletion strains, locus YOR070C, strain gyp1, hits give low values",0.557 (active)
same,normalized growth,"S. cerevisiae deletion strains, locus YOR080W, strain dia2, hits give low values",0.409 (active)
same,normalized growth,"S. cerevisiae deletion strains, locus YOR083W, strain WHI5, hits give low values",0.452 (active)
same,normalized growth,"S. cerevisiae deletion strains, locus YOR106W, strain vam3, hits give low values",0.38 (active)
same,normalized growth,"S. cerevisiae deletion strains, locus YOR136W, strain idh2, hits give low values",0.91 (active)
same,normalized growth,"S. cerevisiae deletion strains, locus YOR144C, strain elg1, hits give low values",0.858 (active)
same,normalized growth,"S. cerevisiae deletion strains, locus YOR184W, strain ser1, hits give low values",0.664 (active)
same,normalized growth,"S. cerevisiae deletion strains, locus YOR231W, strain MKK1, hits give low values",0.822 (active)
same,normalized growth,"S. cerevisiae deletion strains, locus YOR265W, strain rbl2, hits give low values",0.599 (active)
same,normalized growth,"S. cerevisiae deletion strains, locus YOR270C, strain vph1, hits give low values",0.353 (active)
same,normalized growth,"S. cerevisiae deletion strains, locus YOR290C, strain snf2, hits give low values",0.447 (active)
same,normalized growth,"S. cerevisiae deletion strains, locus YOR316C, strain cot1, hits give low values",0.926
same,normalized growth,"S. cerevisiae deletion strains, locus YPL051W, strain arl3, hits give low values",0.597 (active)
same,normalized growth,"S. cerevisiae deletion strains, locus YPL055C, strain LGE1, hits give low values",0.678 (active)
same,normalized growth,"S. cerevisiae deletion strains, locus YPL078C, strain atp4, hits give low values",0.465 (active)
same,normalized growth,"S. cerevisiae deletion strains, locus YPL106C, strain sse1, hits give low values",0.695 (active)
same,normalized growth,"S. cerevisiae deletion strains, locus YPL240C, strain hsp82, hits give low values",0.685 (active)
same,normalized growth,"S. cerevisiae deletion strains, locus YPL241C, strain CIN2, hits give low values",0.88 (active)
same,normalized growth,"S. cerevisiae deletion strains, locus YPL256C, strain CLN2, hits give low values",0.903
same,normalized growth,"S. cerevisiae deletion strains, locus YPR119W, strain clb2, hits give low values",0.92 (active)
same,normalized growth,"S. cerevisiae deletion strains, locus YPR141C, strain kar3, hits give low values",0.93
same,normalized growth,"S. cerevisiae deletion strains, locus YPR163C, strain tif3, hits give low values",0.883 (active)
same,normalized growth,"S. cerevisiae deletion strains, locus YPR167C, strain met16, hits give low values",0.865 (active)
same,normalized growth,"S. cerevisiae deletion strains, strain wtn01, hits give low values",0.793 (active)
same,normalized growth,"S. cerevisiae strains, strain wild type, hits give low values",0.831 (active)
